DRD3 agonist = agonists of human D3 dopamine receptor | P35462 | 0.58% of 410,000 active | max activation, % | D3R DiscoveRx beta-arrestin cells, luminescence, 90 min; in the data active = max activation above about 30%
Target sequence (P35462 whole entry, looked up): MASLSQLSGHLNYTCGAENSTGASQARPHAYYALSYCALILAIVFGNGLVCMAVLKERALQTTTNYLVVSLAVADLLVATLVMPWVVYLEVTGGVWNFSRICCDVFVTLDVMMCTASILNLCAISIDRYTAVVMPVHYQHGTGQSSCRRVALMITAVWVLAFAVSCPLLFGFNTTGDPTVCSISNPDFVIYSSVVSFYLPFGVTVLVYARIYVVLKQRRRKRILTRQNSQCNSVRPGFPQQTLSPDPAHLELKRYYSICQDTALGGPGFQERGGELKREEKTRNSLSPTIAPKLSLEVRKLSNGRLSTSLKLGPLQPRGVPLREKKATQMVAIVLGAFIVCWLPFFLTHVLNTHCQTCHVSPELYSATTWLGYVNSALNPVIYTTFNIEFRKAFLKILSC
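Cells at 1500/well, incubated overnight, then treated with pinned compounds (dopamine as control) for 90 min at 37 degrees C. DiscoveRx reagent added for 30 - 60 minutes at room temperature; luminescence read.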
D1 agonist = activates the human D1 dopamine receptor. P21728. HEK293 T-REx D1 cells, calcium flux, agonist mode. activation, % at 2 µM. 1% of 360,000 active. AID 504660; in the data active = activation above about 30%
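Tetracycline-induced HEK293 TREx D1 cells, force-coupled to calcium signalling, were dye-loaded with a no-wash calcium kit. Compound was pin-added after a 10 s baseline. Fluorescence was read kinetically at 1 cycle/s for 180 s, with calcium rises flagged as agonism.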
DRD3 antagonist = blocks the human D3 dopamine receptor; P35462; 2.5% of 360,000 active; max response, negative = inhibition, %; D3R cells, DiscoveRx beta-arrestin luminescence, antagonist mode; hits give low values; in the data active = max response below about -50%; inconclusive = no clear call, values can overlap the other calls
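Cells plated overnight at 1500 cells/well, then exposed to library compounds with dopamine controls for 90 minutes at 37 degrees C. DiscoveRx reagent added for 30–60 minutes at room temperature; luminescence read, quantitative HTS format.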
D1 antagonist = blocks dopamine activation of the human D1 receptor. P21728. HEK293 TREx D1 cells, calcium flux, dopamine EC80; hits give low values. activity change, negative = inhibition, % at 10 µM. 3.2% of 360,000 active. AID 504652; in the data active = activity change below about -30%
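Inducible Hek293 Trex D1 cells (tetracycline, overnight, 30 C). Calcium dye 30–90 min RT. Antagonist mode: EC80 dopamine added after 180 s compound read.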
D1 PAM = human D1 dopamine receptor positive modulation | HEK293 TREx D1 cells, calcium flux, dopamine EC20 potentiation | AID 504651 | 0.036% of 360,000 active | potentiation, % at 10 µM | P21728; in the data active = potentiation above about 30%
Numbers stand for hits; i = inactive; ? = inconclusive; nt = not tested or not shown; ! = not confirmed by another sample. The list is not random: actives were taken first. Their share in the collection is about 6%.

SMILES	DRD3 agonist	D1 agonist	DRD3 antagonist	D1 antagonist	D1 PAM
COc1cc(C)ccc1OCCn1c(-c2ccc(Cl)cc2)nc2ccccc2c1=O	i	i	nt	i	i
CCn1nc(C)c2c(-c3ccccc3)cc(=O)n(C(C)C(=O)Nc3ccc(OC)c(OC)c3)c21 (configuration not stated)	i	i	nt	i	i
COc1ccc(C2=NN(CC(=O)NCCc3ccc(OC)c(OC)c3)C(=O)CC2)cc1	i	i	nt	i	i
O=C(CCN1CCN(c2ccccc2)CC1)NNC(=O)c1cccc2ccccc12	52.7	i	i	i	i
CCc1noc(-c2ccc(N3CCCCC3C)c([N+](=O)[O-])c2)n1 (configuration not stated)	i	i	nt	i	i
COCCN(CCOC)Cc1c(O)ccc2c1O/C(=C\c1ccc(C)o1)C2=O	i	i	i	i	i
CCc1ccc(OCC(O)CN2CCCC2)cc1 (configuration not stated)	i	i	i	i	i
Cc1ccc(C2=NS(=O)(=O)N(C)C(C(=O)NCc3ccccc3)=C2)cc1	i	i	i	-46.9	i
Cc1cc(NC(=O)Nc2nnc(N3CCCCC3)s2)ccc1Br	i	i	nt	i	i
Cc1noc(C)c1COc1ccc(C(=O)Nc2ccccc2)cc1	i	i	-55	i	i
O=C(C1CCN(c2ncnc3c2nc2n3CCCCC2)CC1)N1CCN(c2ccc(F)cc2)CC1	48.1!	i	i	i	i
O=S(=O)(c1cccc(F)c1)N1CCN(S(=O)(=O)c2ccc3c(c2)OCCO3)CC1	nt	i	nt	i	i
COc1ccc(NC(=O)C2CCN(S(=O)(=O)c3ccc(N4CCCC4=O)cc3)CC2)c(OC)c1	i	i	i	i	i
CCN(CC)S(=O)(=O)c1ccc(Cl)c(C(=O)OC2CC(C)OC2=O)c1 (configuration not stated)	32	i	i	i	i
O=C(CCN1C(=O)COc2ccccc21)NCCN1CCOCC1	i	i	i	i	i
COc1ccc(CCNC(=O)c2ccc(Cl)c(S(=O)(=O)N3CCCCCC3)c2)cc1	i	i	?	i	i
CCCCNC(=S)NCCN1CCCCC1	i	i	-72	i	i
COc1ccc(-n2nc3c(c2NC(=O)C24CC5CC(CC(C5)C2)C4)CS(=O)C3)cc1 (configuration not stated)	i	i	-56	i	nt
Cc1ccc(OCc2nc(-c3ccc(C(=O)N4CCN(c5ccccc5)CC4)cc3)oc2C)cc1	i	i	nt	i	i
O=C(CSc1nc(O)c(C(c2ccccc2)c2ccccc2)c(=O)[nH]1)N1CCOCC1	i	i	-62.3	i	i
CC(=O)c1ccc(NC(=O)c2cn(-c3ccccc3)nc2-c2ccc(Br)cc2)cc1	i	i	nt	i	i
Cc1ccc(S(=O)(=O)/N=C(/c2ccccc2)N2CCOCC2)cc1	36	i	i	i	i
CC(=O)Nc1ccc(NC(=O)C2CC(=O)N(c3ccccc3Cl)C2)cc1 (configuration not stated)	i	i	i	-30.5	i
CCCCCSc1nc2sc3c(c2c(=O)n1-c1ccc(OC)cc1)CCN(C(C)=O)C3	i	i	nt	i	i
COc1cc([N+](=O)[O-])cc(/C=N/NC(=O)C(O)(c2ccccc2)c2ccccc2)c1O	i	i	-54.7	i	i
SMILES	DRD3 agonist	D1 agonist	DRD3 antagonist	D1 antagonist	D1 PAM
O=c1[nH]c2ccccc2n1CCCN1CCN(C(c2ccccc2)c2ccccc2)CC1	i	i	nt	-44.1	i
COc1cccc(NC(=O)CN(C)C(C)C(=O)Nc2ccc(S(=O)(=O)N3CCCC3)cc2)c1 (configuration not stated)	i	i	i	-33.6	i
Oc1ccc(C[C@@H]2CNCCN2CCc2cc(C(F)(F)F)cc(C(F)(F)F)c2)cc1	i	40	i	i	i
CCOc1ccc(NC(=O)C2CCN(c3nnc(-n4c(C)ccc4C)s3)CC2)cc1	i	i	nt	i	i
CCOC(=O)c1ccc(NC(=O)CSc2nnc(CNC(=O)c3ccc(OC)cc3)n2CC)cc1	i	i	nt	i	i
COCCCn1c(=N)c(C(=O)NC2CCCC2)cc2c(=O)n3cc(C)ccc3nc21	i	86	nt	i	i
COc1cc(OC)cc(C(=O)Nc2ccc(N3CCOCC3)cc2N2CCOCC2)c1	i	i	i	-52	i
COc1ccc(C2C=C(c3ccccc3)Nc3nc(NC(=O)c4ccc(C)cc4)nn32)cc1 (configuration not stated)	i	i	nt	i	i
CC(=O)Oc1ccccc1-n1c(C)nc(=O)c(-c2ccccc2)c1C	i	i	i	-39	i
Cc1cc(C)c(-c2csc(NC(=O)C3=COCCO3)n2)c(C)c1	i	i	i	-30	i
CCCCCC=CCC=CCCCCCCCC(=O)OCC	i	nt	nt	nt	nt
CCCC1(c2ccccc2)NC(=O)N(CC(=O)Nc2cc(OC)cc(OC)c2)C1=O (configuration not stated)	i	35	i	i	nt
CC1CCN(S(=O)(=O)c2ccc3c(c2)oc(=O)n3CC(=O)N2CCCCC2)CC1	i	i	nt	i	i
Nc1nonc1OCCOCCOCCOc1nonc1N	i	i	-59	i	i
Cc1c2cnn(CC(=O)NC(C)C)c(=O)c2c(C)n1Cc1cccc(Cl)c1	i	i	nt	-55	i
CC(C)(C)OC(=O)CNC(=O)c1[nH]cnc1C(=O)NCCCCCNC(=O)OC(C)(C)C	55	i	i	i	i
C=CC1=C(C)C2=CC3=NC(=C(CC(=O)[O-])C4=NC(=C(C)C4=C([O-])[O-])C=c4[n-]c(c(C)c4CC)=CC1=N2)C(CCC(=O)[O-])C3C.[Cu+2].[Na+].[Na+].[Na+] (configuration not stated)	i	nt	nt	nt	nt
Cc1cccn2c(=O)c3cc(C(=O)NC(C)C)n(C)c3nc12	i	i	nt	i	i
O=C(NCCCN1CCOCC1)c1ccccc1N1C(=O)[C@@H]2Cc3c([nH]c4ccccc34)C(c3ccc(F)cc3)N2C1=O (some centres not stated)	33	i	i	i	i
CCOc1ccc(CNC(=O)CSc2nnc(C)c3c(C)n(-c4ccc(Cl)cc4)nc23)cc1	i	i	nt	i	i
Cc1ccc(NC(=O)CCCn2nc(C)c3sc4ccccc4c3c2=O)c(Cl)c1	i	i	nt	-45	i
COc1ccccc1N1CCN(C(=O)c2cnn(-c3cccc(Cl)c3)c2C2CCN(C(=O)OC(C)(C)C)CC2)CC1	i	i	nt	i	i
CCOc1ccc(N2CC(C(=O)NCC(=O)Nc3ccc(F)c(F)c3F)CC2=O)cc1 (configuration not stated)	i	i	i	-31.9	i
COc1cc(OC)c(C2C(C(=O)O)c3ccccc3C(=O)N2C)cc1OC (configuration not stated)	i	i	i	i	i
COc1ccccc1N1CCN(S(=O)(=O)c2ccccc2)CC1	i	i	i	i	i
SMILES	DRD3 agonist	D1 agonist	DRD3 antagonist	D1 antagonist	D1 PAM
CCOC(=O)N1CCN(Cc2nc(-c3cccc(C)c3)no2)CC1	i	i	i	-31.3	i
C=CCn1c(N2CCN(c3ccc(OC)cc3)CC2)nc2c1c(=O)n(C)c(=O)n2C	i	i	i	-38	i
COc1ccc(C(=O)c2cc3c(cc2[N+](=O)[O-])OCCO3)cc1	i	i	i	-32	i
Cc1ccc(C(=O)NCC(=O)OC(C(=O)Nc2cc(C(F)(F)F)ccc2Cl)c2ccccc2)cc1 (configuration not stated)	nt	i	nt	i	i
O=C(NCCCCc1ccccc1)c1ccccc1	i	i	i	i	i
Cc1ccc(C(=O)c2oc3ccccc3c2NC(=O)COc2ccccc2Cl)cc1	i	i	nt	i	i
Cc1ccc(NC(=O)c2ccc(NC(=O)N3CCSc4ncccc43)cc2)cc1Cl	i	i	nt	i	i
COc1ccc(CNC(=O)Cn2c(=O)oc3cc(S(=O)(=O)N4CCCC4)ccc32)cc1	i	i	i	-41!	i
O=C(O)c1ccccc1C1c2ccccc2Oc2ccccc21	i	nt	-72.4	nt	nt
CN1CCC(N(C)S(=O)(=O)c2ccc(Cl)cc2)CC1	i	i	i	i	i

Assay outcomes from PubChem BioAssay.
